Test results reported in PubChem BioAssay (NCATS).
A number with no mark means an inactive call. Calls come from the whole dose curve; as a rule, active = well fitted curve in the direction sought with a large enough effect; inconclusive = small, poorly fitted or top-dose-only effect, or another doubt; inactive = no such curve, though single readings can be large or run the other way.

biological target: Alpha-galactosidase (Coffea arabica) (UniProt Q42656); assay: Counterscreen for Glucocerebrosidase Inhibitors: qHTS Assay for Coffee Bean alpha-Galactosidase at pH 4.5 (AID 957); details: purified coffee bean alpha-galactosidase, fluorogenic substrate; series mostly up to 76.9 µM; activity change, negative = inhibition: at the top concentration;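 note: plate controls were enzyme alone for no effect and no enzyme for full effect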
How it was run: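 Quantitative HTS of compounds (0.7 nM to 77 uM) against coffee bean alpha-galactosidase at pH 4.5, measuring 4-methylumbelliferone fluorescence released from 80 uM substrate.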

Sequence of Alpha-galactosidase (Coffea arabica) (Q42656 whole entry, looked up): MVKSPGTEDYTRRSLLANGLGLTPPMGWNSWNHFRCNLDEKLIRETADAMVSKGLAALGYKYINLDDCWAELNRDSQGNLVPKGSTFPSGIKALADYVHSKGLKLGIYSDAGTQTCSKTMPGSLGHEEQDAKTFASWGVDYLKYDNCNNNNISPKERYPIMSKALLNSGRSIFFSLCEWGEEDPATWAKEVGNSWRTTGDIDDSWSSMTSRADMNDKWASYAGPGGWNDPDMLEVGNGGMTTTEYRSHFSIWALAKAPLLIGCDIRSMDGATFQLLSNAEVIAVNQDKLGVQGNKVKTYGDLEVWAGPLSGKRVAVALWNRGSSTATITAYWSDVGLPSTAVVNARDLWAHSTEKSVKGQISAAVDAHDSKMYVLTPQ

| Structure (SMILES) | activity change, negative = inhibition [%] |
| --- | --- |
| C[C@]12CCC(=O)C=C1CC[C@@H]1[C@@H]2C(=O)C[C@@]2(C)[C@H]1CC[C@]2(O)C(=O)CO | 0.672 |
| COc1cc2c(cc1OC)-c1cc(=Nc3c(C)cc(C)cc3C)n(C)c(=O)n1CC2 | -2.75 |
| Cc1nc2sccn2c(=O)c1CCN1CCC(=C(c2ccc(F)cc2)c2ccc(F)cc2)CC1 | -6.65 |
| NC(N)=NCCC[C@H](N)C(=O)O | -0.912 |
| C[N+](C)(C)CCOC(=O)CCC(=O)OCC[N+](C)(C)C | 3.22 |
| CC(C)NCC(O)COc1ccc(COCCOC(C)C)cc1 (stereo not drawn) | -3.29 |
| O=C(CCNNC(=O)c1ccncc1)NCc1ccccc1 | -2.19 |
| Clc1ccc(Cn2c(CN3CCCC3)nc3ccccc32)cc1 | -3.34 |
| CCc1cccc2c3c([nH]c12)C(CC)(CC(=O)O)OCC3 (stereo not drawn) | 1.48 |
| O=C(Nc1ccc([N+](=O)[O-])cc1Cl)c1cc(Cl)ccc1O | 0.0268 |
| O=C(c1ccc(F)cc1)C1CCN(CCn2c(=O)[nH]c3ccccc3c2=O)CC1 | -2.42 |
| C[C@]12C=CC(=O)C=C1CC[C@H]1[C@@H]3C[C@@H](O)[C@](O)(C(=O)CO)[C@@]3(C)C[C@H](O)[C@@]12F | -1.88 |
| CN1[C@@H]2CC[C@H]1CC(OC(=O)c1c[nH]c3ccccc13)C2 (stereo partly drawn) | -1.23 |
| CCCCNc1cc(C(=O)O)cc(S(N)(=O)=O)c1Oc1ccccc1 | -2.1 |
| NCCc1ccc(O)c(O)c1 | 1.88 |
| CN(C)CCCN1c2ccccc2Sc2ccc(C(F)(F)F)cc21 | -2.09 |
| O=C(O)CP(=O)(O)O | -2.8 |
| OC(CN1CCC(Cc2ccc(F)cc2)CC1)c1ccc(Cl)cc1 (stereo not drawn) | 0.164 |
